In PubChem BioAssay (NCATS):
Calls of active or inactive are those of the source. The call rests on the fitted dose curve; in most records, active means well fitted curve in the direction sought with a large enough effect; inconclusive means small, poorly fitted or top-dose-only effect, or another doubt; inactive means no such curve, though single readings can be large or run the other way.

Assay: Cellular Toxicity (caspase-3) BJ (AID 658)
Conditions: BJ fibroblasts, luminescence, normalized: DMSO 0%, staurosporine 100%; series mostly up to 91.7 µM; caspase-3 activation: at the top concentration
Excerpt: NIH Chemical Genomics Center [NCGC]
NIH Molecular Libraries Screening Centers Network [MLSCN]
National Institutes of Environmental Health Sciences [NIEHS]
National Toxicology Program [NTP]
We have developed a 1536-well cell-based assay for quantitative high throughput screening (qHTS) against a number of cell lines to determine in vitro caspase 3/7 activity of small molecules. This particular assay uses BJ cell line which is derived from normal human foreskin fibroblast.
NCGC Assay Protocol Summary:
The Caspase-Glo 3/7 assay (Promega) is a homogeneous method to measure caspase-3 and caspase-7 activities in cultured cells. The quantitation of caspase 3/7 activity is based on the cleavage of a peptide-aminoluciferin substrate. After caspase cleaves the substrate the free aminoluciferin is liberated and serves as the substrate of luciferase, which generates the light. The luminescent signal is proportional to amount of caspase 3/7 activity present.
Using the Caspase-Glo 3/7 assay, the amount of caspase 3/7 activity was measured in the BJ cell line with complete culture medium following compound treatment for 16 hours. The assay was performed in opaque white 1536-well plates. In the screen, staurosporine and tamoxifen were used as positive controls. Library compounds were measured for their ability to cause the activation of caspase 3/7 in the cell line, as reflected by an increase in luminescence signal, in a concentration-dependent manner. Data were normalized to the controls for basal activity (DMSO only) and 100% stimulation (10 uM staurosporine). AC50 values were determined from concentration-response data modeled with the standard Hill equation.
qHTS protocol for caspase 3/7 assay in the BJ cells
[Step] [Parameter] [Value] [Description]
1. Reagent; 5 uL; 1000 the BJ cells/well
2. Time; 5 hr; 37 °C incubation
4. Controls; 23 nL; Tamoxifen 0.23 uM to 100 uM & staurosporine 1.4 pM to 100 uM
5. Time; 16 hr; 37 °C incubation
6. Reagent; 5 uL; Caspase-Glo 3/7 reagent
7. Time; 1 hr; Room Temperature
8. Detection; Luminescence; Viewlux plate reader
Keywords: caspase 3/7, apoptosis, the BJ cell line, luminescence, NTPHTS, NTPHTS_NCGC, NIEHS, EPA, DSSTox, MLSMR, MLSCN, NIH Roadmap, qHTS, NCGC

Structure (SMILES) | caspase-3 activation | outcome
COC(=O)CCCCC(=O)OC | -0.561% (inactive) | 
Cc1cccc([N+](=O)[O-])c1C | 0.182% (inactive) | 
C=CC(=O)OCCOCCOCCOCCOC(=O)C=C | 11.6% (inactive) | 
CC1=C2[C@H](/C=C(\C)C(=O)O)CC[C@@H](C)[C@H]2CC1 | -0.977% (inactive) | 
C=CCc1ccc(OC)c(OC)c1 | -0.038% (inactive) | 
C[C@H](CCC(=O)O)[C@H]1CC[C@H]2[C@@H]3CC[C@@H]4C[C@H](O)CC[C@]4(C)[C@H]3CC[C@]12C | 0.503% (inactive) | 
CCCCCCCCO | -1.04% (inactive) | 
NC1=NC(S)C2N=CN=C2N1 (stereo not given) | 0.0589% (inactive) | 
CCC(O)OC(O)CC (stereo not given) |  | inactive
O=C1c2ccccc2C(=O)C1c1ccc2ccccc2n1 | -8.59% (inactive) | 
O=[N+]([O-])c1cccc(Cl)c1Cl | -0.217% (inactive) | 
CN(C)C=O |  | inactive
O=C(/C=C/c1ccc(O)c(O)c1)O[C@@H](C(=O)O)[C@@H](OC(=O)/C=C/c1ccc(O)c(O)c1)C(=O)O | 0.175% (inactive) | 
CCO | 2.61% (inactive) | 
C=C(C)C1CC=C(C)C(O)C1 (stereo not given) | 1.07% (inactive) | 
COC(=O)c1ccc(C=O)cc1 | -0.938% (inactive) | 
C=Cc1ccccc1Cl | -0.75% (inactive) | 
COc1c2ccoc2cc2oc(=O)ccc12 | -1.06% (inactive) | 
CCCCC(CC)CN (stereo not given) |  | inactive
OCCNCCO | -1.67% (inactive) | 

Structure (SMILES) | caspase-3 activation | outcome
Nc1ccc(Cl)cc1Cl | 2.53% (inactive) | 
COCC(=O)O | -1.82% (inactive) | 
C=CCOC(=O)c1ccccc1C(=O)OCC=C | 1.79% (inactive) | 
O=C(O)CC(C(=O)O)C(CC(=O)O)C(=O)O (stereo not given) | -0.834% (inactive) | 
CC(=O)OC/C=C(\C)CCC=C(C)C | -0.0329% (inactive) | 
C1OCOCO1 | 0.262% (inactive) | 
Cc1c(N=C=O)cccc1N=C=O | -1.01% (inactive) | 
CCCCCCCCCCCCCC(=O)O | -0.505% (inactive) | 
O=C(O)c1ccccc1C(c1ccc(O)cc1)c1ccc(O)cc1 | 1.02% (inactive) | 
Cc1ccc([N+](=O)[O-])c(C)c1 | 0.907% (inactive) | 
Cc1ccc([N+](=O)[O-])cc1N | 1.84% (inactive) | 
O[C@@H]([C@H](O)[C@@H](O)CBr)[C@@H](O)CBr | -0.0677% (inactive) | 
O=C(O)c1ccccc1 | -1.18% (inactive) | 
CCCCCCCCCCCCCCC1CO1 (stereo not given) | -0.627% (inactive) | 
O=C1CCc2ccccc2O1 | -0.657% (inactive) | 
Cc1ccccc1C |  | inactive
C=CC(=C)CCC=C(C)C | -0.719% (inactive) | 
CC12CCC(CC1=O)C2(C)C (stereo not given) | 0.665% (inactive) | 
C/C=C\c1ccc(OC)cc1 | 0.425% (inactive) | 
Cc1ccc(N)c([N+](=O)[O-])c1 | -0.476% (inactive) | 
